Data as given in the supplement of paper PMC3334620.
In all, about 33,000 sequences were measured (“E-score (-0.5 to 0.5)”: median about -0.043, highest 2% from about 0.37 on). Only a selection was taken, and the highest values are over-represented in it overall.

biological target: T1, Upc2 (UniProt Q12151); test: PBM E-score (8-mer binding enrichment) (E-score (-0.5 to 0.5)); higher = stronger / more preferred TF binding; details: protein concentration: 200 nM; construct: GST-full length
T1 sequence: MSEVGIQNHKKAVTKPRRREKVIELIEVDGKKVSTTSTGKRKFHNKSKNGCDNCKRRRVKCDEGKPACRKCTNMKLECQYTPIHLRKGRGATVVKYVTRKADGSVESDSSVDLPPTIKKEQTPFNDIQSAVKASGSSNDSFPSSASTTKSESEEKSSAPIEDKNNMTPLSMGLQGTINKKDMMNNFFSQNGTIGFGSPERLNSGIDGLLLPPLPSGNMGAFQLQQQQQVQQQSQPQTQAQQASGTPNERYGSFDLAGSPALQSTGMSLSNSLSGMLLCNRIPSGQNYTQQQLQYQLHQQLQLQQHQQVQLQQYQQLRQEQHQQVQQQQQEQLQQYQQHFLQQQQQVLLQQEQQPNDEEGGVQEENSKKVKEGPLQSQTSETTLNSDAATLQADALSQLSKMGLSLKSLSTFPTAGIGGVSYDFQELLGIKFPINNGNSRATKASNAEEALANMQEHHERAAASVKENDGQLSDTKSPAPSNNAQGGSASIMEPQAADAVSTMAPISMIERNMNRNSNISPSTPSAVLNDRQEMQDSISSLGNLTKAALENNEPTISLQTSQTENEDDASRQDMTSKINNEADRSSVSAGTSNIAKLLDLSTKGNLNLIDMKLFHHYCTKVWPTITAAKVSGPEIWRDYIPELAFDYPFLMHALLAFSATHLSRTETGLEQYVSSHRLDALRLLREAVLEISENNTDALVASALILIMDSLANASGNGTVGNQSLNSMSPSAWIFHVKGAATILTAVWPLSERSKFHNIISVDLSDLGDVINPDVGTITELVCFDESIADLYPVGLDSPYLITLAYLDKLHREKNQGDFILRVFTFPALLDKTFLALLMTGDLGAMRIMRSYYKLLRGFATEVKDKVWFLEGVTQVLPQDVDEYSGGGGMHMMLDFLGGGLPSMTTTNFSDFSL
Outline: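 Yeast transcription factors, full-length or as DNA-binding domains, were expressed with a GST tag using PURExpress in vitro transcription/translation. At about 100-200 nM they were applied to universal all-10-mer Agilent arrays, double-stranded by primer extension on fresh or once-stripped slides. Fluorescent anti-GST detected bound protein, and masliner normalised the scans. E-scores for ungapped eight-base words, pooled with reverse complements, came from the Universal PBM Analysis Suite.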

Row | Sequence | PBM E-score
1 | CACGTACC | 0.188
2 | ACCGAACG | 0.269
3 | ATTCTAAC | -0.125
4 | GTTCGTGA | 0.0858
5 | AGACGATG | 0.0313
6 | CCGAGTGA | 0.102
7 | ATACGGTC | 0.418
8 | CGAACGAG | 0.427
9 | CGGGACCC | -0.177
10 | ACGAGCGC | 0.347
11 | AGTTGTTC | 0.127
12 | CTGTTAGC | -0.142
13 | GAACGACA | 0.437
14 | ATTACCGC | 0.0457
15 | CTGTACAG | 0.158
16 | ATTCAAAA | 0.0167
17 | AGCGTATG | 0.268
18 | ACCACTGG | -0.0523
19 | CTATAGCA | -0.0859
20 | TCGTACCA | 0.476
21 | CAAAGAAC | -0.0158
22 | CCAATAGC | -0.22
23 | CCGACGAA | 0.067
24 | CTGCAGAC | -0.0383
25 | GAGGGGGA | -0.0209

Row | Sequence | PBM E-score
26 | ATTCGTAA | 0.399
27 | CACGAACA | 0.0853
28 | ACGCCATC | -0.0963
29 | GAGGTTTA | 0.0651
30 | AACCGTAC | 0.311
31 | CCGAAACG | 0.346
32 | AACGTATC | 0.142
33 | GTCTCGTA | 0.456
34 | CGGTCACA | 0.0569
35 | CACGATAA | 0.074
36 | CAGTTTAG | -0.0566
37 | ATTGTTGG | -0.153
38 | CTTACAGC | -0.0579
39 | AATCGTCC | -0.0549
40 | ACCCTCTC | -0.197
41 | TGTAAACA | -0.0818
42 | ACTCGGTC | 0.0379
43 | CATTCGTA | 0.416
44 | CGGGATAC | 0.18
45 | CAACGACG | 0.296
46 | CGTAAAGC | 0.403
47 | AAAATACG | 0.346
48 | TAAGAAGA | 0.11
49 | GGTAAACA | 0.111
50 | AACATCCA | -0.0529

Row | Sequence | PBM E-score
51 | CCTGGGAC | -0.25
52 | GACGATCA | -0.0322
53 | CACATACG | 0.401
54 | GAGCTTGC | -0.231
55 | GATATGGA | 0.047
56 | GTTTCACA | 0.00208
57 | CAGTACGC | 0.037
58 | GACGACCA | 0.071
59 | GGCTTTGA | -0.0097
60 | AAACGTAT | 0.328
61 | CTATCAGA | -0.13
62 | GGTATGGA | -0.146
63 | ACCATACC | -0.0989
64 | CCAAGAAG | -0.227
65 | ACCGTTAT | -0.0125
66 | CACGAAAG | -0.0189
67 | ATCGACGA | -0.0697
68 | AGAAACGA | 0.4
69 | ACCGTTTG | 0.333
70 | GCGTCGAA | -0.0193
71 | ATGTCATG | -0.0317
72 | GATCAGCC | -0.29
73 | GACGAGCA | 0.00509
74 | TGAAAAAA | 0.0284
75 | AGATTGCT | -0.117

Row | Sequence | PBM E-score
76 | CACAGGCG | -0.208
77 | AAAACCAC | -0.0422
78 | ACGCTGGA | 0.0743
79 | AACGTACA | 0.266
80 | AAACGGTG | 0.386
81 | CGCTACGC | 0.136
82 | CGCCTTAG | -0.169
83 | AAACGACT | 0.456
84 | ACGAGATC | 0.408
85 | CTTAGATC | -0.0871
86 | AGTTACGG | 0.0766
87 | ACGAGGTA | 0.382
88 | CCGAGCTC | 0.197
89 | CGTAAATA | 0.34
90 | CGTCGTAA | 0.457
91 | CACGAGTG | 0.0785
92 | CGTTTGAA | 0.35
93 | CTACGAGC | 0.393
94 | CAAATCTG | -0.272
95 | CAAACCGG | -0.0596
96 | GCTCGTGA | 0.00182
97 | AGTGCTAT | -0.0648
98 | AAACGGTA | 0.367
99 | CTCGTAGC | 0.4
100 | ACCCTGGA | -0.0506

Row | Sequence | PBM E-score
101 | ATCGTGAG | -0.165
102 | GCACGACA | 0.0592
103 | ATCATCTA | -0.0847
104 | AACGAGAC | 0.437
105 | CTACAATC | 0.0566
106 | ATTCCATC | 0.0445
107 | ACACCGAG | -0.024
108 | CCTTGCGA | -0.195
109 | AACGTCGA | 0.202
110 | CCGAGCCA | -0.0165
111 | ACTCTGGG | -0.181
112 | GGTATAGA | 0.111
113 | GTGTACTA | 0.127
114 | AGCGAACT | 0.0961
115 | ACTAAACA | -0.109
116 | CCTATGCC | -0.13
117 | AGTCGTGC | -0.127
118 | TACGAGAA | 0.447
119 | GCTCGTTA | 0.39
120 | ACTCGTAA | 0.433
121 | GAGGTAGA | -0.0305
122 | CTTGATCA | -0.14
123 | CCGAACGA | 0.384
124 | CACGATAG | -0.187
125 | AGCCTTGC | -0.0435

Row | Sequence | PBM E-score
126 | ACAAATTC | -0.0428
127 | CGTTACAA | 0.0563
128 | CCTGGCAA | -0.125
129 | CGCTTACC | 0.301
130 | GCCATCTA | -0.299
131 | GGACCTTA | 0.00047
132 | GGCCGTAC | 0.389
133 | ATTAACGC | 0.143
134 | AAGTACGT | 0.154
135 | ATCGATCA | 0.0619
136 | AAAGAAGT | -0.0114
137 | CCTGAAGC | -0.175
138 | AAGAACGG | 0.0306
139 | AATAAACG | 0.429
140 | GTACGGTA | 0.365
141 | GGCGTTGA | -0.0389
142 | CCTAGATA | -0.0107
143 | GGTTCGAA | 0.0921
144 | ATTCGTGC | -0.094
145 | GGTTCGTA | 0.445
146 | GGATACTA | -0.183
147 | ATGTCCTA | 0.0227
148 | CTCGTTGC | 0.356
149 | GAAACGGA | 0.199
150 | TAATCTCA | -0.058

Row | Sequence | PBM E-score
151 | GCACGATA | -0.0168
152 | GCCCCTCC | -0.0822
153 | TCTCGTCA | -0.0265
154 | GGGTCGAA | 0.0267
155 | CCGTACGG | 0.374
156 | CGTTTGCA | 0.395
157 | AACGAGTT | 0.399
158 | AGCTCGTA | 0.473
159 | TCACGAGA | 0.0145
160 | AGCTCACT | -0.138
161 | AGTGAGTC | -0.211
162 | GAACGGGC | 0.291
163 | ACCTAAGA | 0.0242
164 | TAACGAGA | 0.391
165 | TGAACGAA | 0.458
166 | TTTAGAAA | 0.133
167 | GTTGTTTA | 0.0127
168 | ATAACCTC | -0.0875
169 | GGTAGTTA | -0.14
170 | GCTGCGGA | -0.164
171 | ACCGGTTA | 0.118
172 | GAGTACGC | -0.0301
173 | CGTCGTTC | 0.464
174 | AAAATGTC | 0.14
175 | TCGTAACA | 0.404

Row | Sequence | PBM E-score
176 | AAGAGTAG | -0.128
177 | CGCGTACA | 0.35
178 | CGGGAACG | 0.404
179 | ACTGTAGG | -0.117
180 | CGGCCGTA | 0.378
181 | GGTTGACA | -0.0866
182 | AGCGCTTG | -0.188
183 | CCGTAAAA | 0.374
184 | AACGAGAA | 0.422
185 | ATACGGGG | 0.411
186 | CAGTACGG | 0.257
187 | CCACCGTA | 0.399
188 | GGTACAAC | -0.0773
189 | ACAGCTAT | -0.0224
190 | CACGAGTC | 0.00415
191 | CAAGGTTA | 0.0313
192 | ACGACTCG | 0.381
193 | CCCTAGCA | -0.26
194 | CTACGACC | 0.364
195 | ACATAGGC | -0.126
196 | AAGAGTCA | -0.11
197 | GGTTATAC | 0.383
198 | AAATACTC | -0.0601
199 | AGCGAGGA | 0.144
200 | AAACGACA | 0.479

Row | Sequence | PBM E-score
201 | ATAGGCGG | -0.0532
202 | CTGTCGTC | 0.00126
203 | GTATCGTA | 0.423
204 | AGTACATA | -0.0422
205 | AACGAAGT | 0.415
206 | ACGAGGAG | 0.306
207 | AGTCGAGC | -0.152
208 | ACGAAAGG | 0.32
209 | CCTACACA | -0.118
210 | AGACGAGC | 0.206
211 | CCTTGCCC | -0.056
212 | AAAACTAC | 0.137
213 | ACCCAACA | -0.221
214 | GCCACAGA | -0.149
215 | AGTATGAC | 0.0571
216 | CCACCAGA | -0.0981
217 | ATAGAGGC | -0.0461
218 | GACGTAAC | 0.0258
219 | GCTACGAC | 0.379
220 | AGCTTGAT | -0.129
221 | GTTTACTA | 0.224
